# According to paper PMC7826789 (International Journal of Molecular Sciences, 2021):
# Tested on: LTK
# Conditions: Compound Concentration (nM):1000
# 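Further: KINOMEscan scanMAX binding as percent activity remaining versus control; lower means stronger binding.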
row,SMILES,Percent Control [%]
1,Cl.O=S1CCN(Cc2ccc(-c3ccc4ncnc(Nc5ccc(OCc6ccccc6)c(F)c5)c4c3)o2)CC1 [GW576924A],100
2,COc1ccc2[nH]c3c4[nH]c5ccc(OC)cc5c4c4c(c3c2c1)C(=O)NC4=O [GW296115X],58
3,COc1cc2ncnc(Nc3ccc4c(cnn4Cc4ccccc4)c3)c2cc1OC.Cl [GW282449A],46
4,COc1cc(C=NNc2ncnc3c2cnn3-c2ccccc2)ccc1O [GW513184X],100
5,COc1ccccc1-c1cc(/C=C2\C(=O)Nc3ncc(Br)cc32)cc(Br)c1O [GW442130X],100
6,CN1CCN(C(=O)c2ccc(NC(=O)Nc3ccc(N(C)c4ccnc(Nc5ccc(CS(C)(=O)=O)cc5)n4)cc3)cc2)CC1.Cl [GW830263A],85
7,O=C1Nc2ccc(C(=O)c3ccco3)cc2C1=Cc1cc(Cl)c(O)c(Cl)c1 [GW406108X],93
8,COc1cc(/C=N/Nc2ncnc3[nH]ncc23)ccc1O [GW578748X],100
9,Cc1cc(O)cc(C)c1/C=C/c1cncc(C(N)=O)c1 [GW435821X],100
10,CCS(=O)(=O)c1ccc(OC)c(Nc2ncc(-c3cccc(F)c3)o2)c1 [GW621970X],100
11,Cl.O=C(Nc1ccc(Oc2ccc3[nH]c(NC(=O)c4ccco4)nc3c2)cc1)Nc1cc(C(F)(F)F)ccc1F [GW683134A],6.2
12,Nc1ncnc2occ(-c3ccc(NC(=O)Nc4cc(C(F)(F)F)ccc4F)cc3)c12 [GW770249X],4.5
13,O=C(Nc1n[nH]c2nc(-c3ccc(O)cc3)c(Br)cc12)C1CC1 [SB-725317],60
14,CC1=C(C(=O)Nc2ccc3[nH]ncc3c2)C(c2ccc(Cl)c(Cl)c2)CC(=O)N1 (stereo not drawn) [GSK299115A],84
15,NS(=O)(=O)c1ccc(N/N=C2\C(=O)Nc3ccc(Cl)cc32)cc1 [GW280670X],100
16,CC1=C(C(=O)Nc2ccc3[nH]ncc3c2)C(c2ccc3ccccc3c2)CC(=O)N1 (stereo not drawn) [GSK270822A],100
17,COc1cccc(-c2c[nH]c3c(N/N=C/c4ccncc4)ncnc23)c1 [GW814408X],98
18,NS(=O)(=O)c1ccc(N/N=C2\C(=O)Nc3ccc(C(=O)NCCc4c[nH]cn4)cc32)cc1 [GW300660X],100
19,CN(C)CCNC(=O)Nc1ccc(N(C)c2ccnc(Nc3ccc(CS(C)(=O)=O)cc3)n2)cc1.Cl [GW830900A],100
20,COc1ccc2cc(-c3c(-c4ccncc4)nc(-c4ccc(S(C)(=O)=O)cc4C)n3C)ccc2c1 [SB-633825],23

row,SMILES,Percent Control [%]
1,NS(=O)(=O)c1ccc(N/N=C2\C(=O)Nc3ccc(-c4cnco4)cc32)cc1 [GW276655],100
2,COc1ccc2c(-c3ccnc(Nc4cccc(OC(F)(F)F)c4)n3)cnn2n1 [GW810372X],100
3,Cl.O=C(O[C@H]1CN[C@H](C#Cc2cc3ncnc(Nc4ccc5c(cnn5Cc5ccccc5)c4)c3s2)C1)N1CCOCC1 [GSK200398A],85
4,CCS(=O)(=O)c1ccc(OC)c(Nc2ncc(-c3cccc(OC)c3)o2)c1 [GW580509X],100
5,CCc1ccc(Oc2nccc(-c3c(-c4ccc(F)cc4)ncn3C3CCNCC3)n2)cc1 [SB-242719],95
6,NS(=O)(=O)c1ccc(N/N=C2\C(=O)Nc3ccc(C(=O)NCc4ccncc4)cc32)cc1 [GW300657X],100
7,COc1ccc(COc2ccc(Cc3cnc(N)nc3N)cc2OC)cc1 [GW632580X],86
8,NS(=O)(=O)c1ccc(Nc2ncc(-c3ccccc3)o2)cc1 [GW572399X],100
9,COC(=O)Nc1nc2ccc(Oc3ccc(NC(=O)Nc4cc(C(F)(F)F)ccc4F)cc3)cc2s1.Cl [GW693917A],18
10,COc1cc(C)c(N(C)C(=O)CN(C)C)cc1Nc1nc(Nc2cccc(F)c2C(N)=O)c2cc[nH]c2n1 [GSK2219385],74
11,COc1cc(N2CCN(C(C)C)CC2)ccc1Nc1nc(Nc2ccc(F)cc2C(=O)NC[C@@H](O)CO)c2cc[nH]c2n1 [GSK1392956A],66
12,CC(C)COC(=O)c1ccc2c(c1)/C(=C/Nc1ccc(S(N)(=O)=O)cc1)C(=O)N2 [GW416981X],100
13,Cl.c1ccc(Cc2nc3ccc(Nc4ncnc5ccccc45)cc3[nH]2)cc1 [GR269666A],100
14,CCn1c(-c2nonc2N)nc2c(C#CC(C)(C)O)nc(OCCNC)cc21.Cl [GSK949675],100
15,COc1cc2ncn(-c3cc(O[C@H](C)c4ccccc4Cl)c(C(N)=O)s3)c2cc1OC [GSK237701A],26
16,COc1cccc(-n2ncc3c(N/N=C/c4ccncc4)ncnc32)c1 [GW784752X],100
17,C[C@@H](Oc1cc(-n2cnc3ccc(OC4CCN(C)CC4)cc32)sc1C(N)=O)c1ccccc1Cl [GSK579289A],24
18,Cl.O=C(Nc1ccc(Oc2ccc3[nH]c(NC(=O)c4ccccc4)nc3c2)cc1)Nc1cc(C(F)(F)F)ccc1F [GW709042A],9.5
19,C/C(Nc1ccc(S(N)(=O)=O)cc1)=C1/C(=O)Nc2ccccc21 [GW335962X],78
